# Data from PubChem BioAssay (NCI).
# Compounds without any hit were thinned out: in the full panel of roughly 83,000, 20% have a hit.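 Plates (96-well) were seeded with cells, treated with compound at one concentration, and incubated for 48 hours before percent growth was determined.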 Values without a mark were called inactive. Active and inactive are the calls of the source.
# System: SR leukemia
# Experiment: NCI-60 one-dose screen, 48 h (100 = growth as untreated, 0 = no growth, -100 = all killed)
# Conditions: 10 µM unless noted
# Description: Growth inhibition of the SR human tumor cell line is measured as a screen for anti-cancer activity. Cells are grown in 96 well plates and exposed to the test compound for 48 hours. Compounds are tested at a single concentration, which is 10^-5 M for most compounds. The reported endpoint is percent growth (GI% or GIPRCNT), where numbers from 0 - 100% represent growth inhibition, and numbers from -100% - 0 represent cell death. For example, a value of 40 represents 60% growth inhibition. A value of 0 means no net growth occurred over the course of the experiment. A value of -40 indicates 40% of cells at the beginning of the experiment died by the end of the experiment. A value of -100 means all cells are dead at the end of the experiment.
# NCI-60 Human Tumor Cell Lines Screen was performed using the standard one-dose NCI protocol, which is described in more detail at https://dtp.cancer.gov/discovery_development/nci-60/default.htm.
# Compounds with GIPRCNT values below 10 were considered active. Activity score was based on GIPRCNT using the following formula: […]
# Score is 0 for GIPRCNT values of 100 or above, 50 for GIPRCNT values of 0, and 100 for GIPRCNT values of -100.
row,SMILES,growth
1,O=C1[C@H]2Cc3c([nH]c4ccccc34)[C@@H](c3ccc(Br)cc3)N2C(=O)CN1C1CCN(CC2CCCCC2)CC1,-67.6% (active)
2,C=CCN(C)S(=O)(=O)/N=C1\NC(=O)NC1=C(Cl)Cl,-18.7% (active)
3,O=C(NCCn1ccnc1)c1ccc(-c2nc3ccc4[nH]ncc4c3c3c2CCCC3)cc1,2.67% (active)
4,Cn1cc(-c2cc(N)n3nc(-c4cn(C)c5ccccc45)cc3n2)c2ccccc21,-9.33% (active)
5,COc1cc2nc(Cl)nc(Nc3cccc(C4=Nc5c(N)nc(N)nc5NC(c5ccc6c(c5)OCO6)C4)c3)c2cc1OC (stereo not given),10.3%
6,COc1ccc(-c2nc3cc(Cl)c(Cl)cc3n2CC(=O)N=Nc2c(O)[nH]c3ccc(OC)cc23)cc1,60.6%
7,COc1ccccc1-n1cc(C#N)c(N)c1C(=O)c1ccc(C)cc1,49.4%
8,COc1cccc(N2CCN(c3ncnc4c3[nH]c3ccc(F)cc34)C[C@H]2C)c1,46.4%
9,CCN1CCN(Cc2ccc(C(=O)Nc3ccc(C)c(Oc4ccc(-c5[nH]nc6ncnc(N)c56)cc4)c3)cc2C(F)(F)F)CC1,11.3%
10,O=C(O)c1ccc(-n2cc(CNc3cccc(Cl)c3)c(-c3ccc(F)cc3)n2)cc1,130%
11,Cc1cc(C)c(N2C(=O)CC(Nc3ccc(Cl)cc3Cl)C2=O)c(C)c1 (stereo not given),97.5%
12,CCCn1cnc2c(c1=N)C(c1ccc(OC)cc1)c1sc3c(CC)cccc3c1O2 (stereo not given),8.89% (active)
13,O=C1CCC(N2C(=O)c3ccc(NS(=O)(=O)c4ccccc4OC(F)(F)F)cc3C2=O)C(=O)N1 (stereo not given),77.4%
14,CS(=O)(=O)Nc1cc(-c2ccc3ncc(C#N)c(NCc4ccccc4F)c3c2)cnc1Cl,3.57% (active)
15,COc1ccc(CCOc2cc3c(cc2OC)CCN(C(=O)NCc2cocn2)C3c2ccc(C)cc2C)cc1 (stereo not given),5.38% (active)
16,C=CCOc1cccc(/C=C2\SC(=S)N(C3CC(=O)N(c4ccc(Br)cc4)C3=O)C2=O)c1 (stereo not given),93.7%
17,COc1ccc2[nH]cc(/C=N/Nc3nc4ccccc4s3)c2c1,45.5%
18,N#Cc1cccc(CN2CCc3ncn(Cc4ccc(Cl)cc4)c(=O)c3C2)c1,36.2%
19,C=CC(=O)N1CC=C(c2cc3c(N[C@H](C)c4ccccc4)ncnc3[nH]2)CC1,66.7%
20,CNc1ncc2cc(-c3ccc(-c4ncccc4F)cc3Cl)c(=O)n(CC3OCC(N)CO3)c2n1 (stereo not given),32.2%

row,SMILES,growth
1,COC(=O)c1[nH]nc2c1C1(C(=O)c3cccc4cccc1c34)C(C#N)=C(N)O2 (stereo not given),115%
2,Cc1ccc(-c2cc3nc(C(Cl)Cl)nc(-c4cccs4)n3n2)cc1,108%
3,C=C(C)[C@@H]1CC[C@]2(COCCCNCCC#N)CC[C@]3(C)[C@H](CC[C@@H]4[C@@]5(C)CC[C@H](OCCCNCCC#N)C(C)(C)[C@@H]5CC[C@]43C)[C@@H]12,-18.4% (active)
4,CCCCCc1ccc(S(=O)(=O)Nc2cc(-c3csc(NC(=O)CN4CCN(C)CC4)n3)ccc2N2CCN(C)CC2)cc1,-40.7% (active)
5,COc1ccccc1N1CCN(C2=CC(=O)C(C)=C(C)C2=O)CC1,119%
6,Cc1ccc(NC(=S)NNC(=S)Nc2ccc(C)cc2)cc1,90%
7,Cc1cc(C)cc(C(=O)Nc2cccc(C#Cc3cccc4[nH]nc(N)c34)c2)c1,4.43% (active)
8,COc1cc2c(cc1OC)C(Sc1ccc(F)cc1)c1c(nc(N)c(C#N)c1N)O2 (stereo not given),0.989% (active)
9,COc1ccc(NC(=O)CSc2nnc(-c3ccc4nc(-c5ccccc5)[nH]c4c3)o2)cc1,91.2%
10,NC(N)=Nc1ccc(Oc2cccc(NC(N)=Nc3ccc(I)cc3F)c2)cn1,7.24% (active)
11,Nc1nc(N)c2c(n1)NC(c1ccc(C(F)(F)F)cc1)CC(c1ccc(Nc3nc(NCCO)nc(N4CCOCC4)n3)cc1)=N2 (stereo not given),5.13% (active)
12,COc1ccc(CCN2C(=O)CSC2=S)cc1,65.8%
13,COc1ccc(C(=O)c2c(N)c(C#N)cn2-c2ccccc2OC)cc1,16.1%
14,CC[C@@H](CO)Nc1ccc2ncc(C#Cc3cncc(C(=O)Nc4ccc(CN5CCN(C)CC5)c(C(F)(F)F)c4)c3)n2n1,-24.4% (active)
15,CC1(C)CC[C@]2(CN)CC[C@]3(C)C(=CC[C@@H]4[C@@]5(C)CCCNC(C)(C)[C@@H]5CC[C@]43C)[C@H]2C1,61.7%
16,O=S(=O)(NC1c2ccccc2C[C@H]1O)c1ccc(Cl)cc1Cl (stereo not given in full),87.2%
17,CCNC(=O)N1CCc2cc(OC)c(OCCc3ccc(OC)c(N)c3)cc2C1c1ccc(C)cc1C (stereo not given),15.3%
18,COc1c(N2CC3CCCNC3C2)c(F)cc2c(=O)c(C(=O)N/N=C/c3ccc(N(C)C)cc3)cn(C3CC3)c12 (stereo not given),-33.5% (active)
19,COc1ccc(C2c3sc4c(C)cccc4c3Oc3nc(CC(=O)Nc4ccccc4)[nH]c(=O)c32)cc1 (stereo not given),62.7%
20,CN(C)CCCOc1ccc2c(c1)CN(C(=O)c1cc(C(=O)N3Cc4cccc(F)c4C3)ccc1O)C2,96.8%
